ssDAF12 agonist = activates DAF-12 receptor from parasite S. stercoralis | activation, % at 6.8 µM | 1% of 370,000 active | AID 652126 | HEK293 ssDAF-12/GRIP1 lit1-tk-luc reporter, luminescence; % of 3 µM dafachronic acid response;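 active = activation above the mean over all tested compounds plus 3 SD, cut at about 0.9% in these data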;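 also: 0% = DMSO-only wells and 100% = 3 µM delta7-dafachronic acid wells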
DAX1 inh-1 = blocks DAX1 repression of SF-1 activated StAR promoter | AID 652010 | 1.1% of 370,000 active | inhibition, % at 6.8 µM | HEK293T StAR-luciferase reporter, SF-1/DAX-1 repression relief;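 active = inhibition above the mean over all tested compounds plus 3 SD, cut at about 3.6% in these data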;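 also: 0% = DAX-1 cells with DMSO and 100% = cells lacking DAX-1 with DMSO; higher inhibition means more luminescence from relief of DAX-1 repression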
hcDAF12 agonist = activates DAF-12 receptor from parasite H. contortus; HEK293 hcDAF-12 lit1-tk-luc reporter, luminescence; 0% DMSO, 100% Δ7-dafachronic acid; activation, % at 6.8 µM; 1.4% of 370,000 active; AID 652067;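 active = activation above the mean of all tested compounds plus 3 SD, cut at about 5.5% in these data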;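 also: 100% = response to 3 µM Δ7-dafachronic acid high control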
hgDAF-12 ag = activates the H. glycines DAF-12 receptor ligand-binding domain. AID 687014. activation, % at 6.8 µM. 1.8% of 370,000 active. HEK293 GAL4-hgDAF12 UAS-luciferase reporter, agonist luminescence; normalized to butyrate control;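 active = activation above a cutoff set at the mean of all screened compounds plus 3 SD, cut at about 10% in these data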;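 also: 0% = DMSO wells and 100% = sodium butyrate wells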
DAX1 inh-2 = inhibits human nuclear receptor DAX1 | P51843 | HEK293 Gal4-DAX1 luciferase reporter, luminescence | inhibition, % at 6.75 µM | 0.99% of 340,000 active | AID 504766;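 active = inhibition above the mean over all tested compounds plus 3 SD, cut at about 4.2% in these data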;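 also: 0% = DAX1-transfected cells with DMSO and 100% = empty-vector control cells with DMSO; inhibition shows as a rise in luminescence from relieved DAX1 repression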
Target sequence (P51843 207-470 limits assumed): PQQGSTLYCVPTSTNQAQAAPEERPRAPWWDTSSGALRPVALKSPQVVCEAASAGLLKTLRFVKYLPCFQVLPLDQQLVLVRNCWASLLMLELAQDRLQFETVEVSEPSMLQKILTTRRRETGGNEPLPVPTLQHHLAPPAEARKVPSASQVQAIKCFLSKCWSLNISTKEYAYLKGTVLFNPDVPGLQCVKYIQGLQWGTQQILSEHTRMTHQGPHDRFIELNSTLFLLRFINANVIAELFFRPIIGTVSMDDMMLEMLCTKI
* marks the source's active call; other numbers are inactive results; . = no result shown. Rows were chosen to be rich in hits. Some 4.1% of all compounds tested hit in one or more screens of this group.

SMILES	ssDAF12 agonist	DAX1 inh-1	hcDAF12 agonist	hgDAF-12 ag	DAX1 inh-2
COc1ccc(Cl)cc1N(CC(=O)NCc1ccccn1)S(=O)(=O)c1ccc(C)cc1	-0.1	0.0	0.8	-1.7	0.7
Oc1ccccc1-c1n[nH]c(=S)n1Cc1ccccc1	1.5*	0.0	5.2	-0.9	1.4
CCC(C)N1CC23C=CC(O2)C(C(=O)OC)C3C1=O (stereo unspecified)	-1.5	-0.1	1.3	3.5	6.7*
CCC(C)c1ccc(NC(=O)C2CC3CCC2C3)cc1 (stereo unspecified)	-1.3	1.1	0.7	7.0	4.7*
COc1ccc(-c2nnn3c2C2c4cc(-c5cccc(F)c5)ccc4CCN2C(=O)C3)cc1 (stereo unspecified)	-0.5	-0.3	-1.3	-0.3	.
Cc1ccc(NCc2n[nH]c(=S)n2-c2cccc(Cl)c2)cc1	-1.0	-0.1	-1.1	-0.2	4.5*
COc1cccc(-c2n[nH]nc2C2=CC(=O)C[C@H](c3ccc(F)cc3)C2)c1	-1.6	0.8	-2.8	-4.3	-0.2
COC(=O)C1=C(C)N(Cc2ccccc2C(F)(F)F)C(=NCc2cc(OC)c(OC)c(OC)c2)NC1c1cccc(C(F)(F)F)c1 (stereo unspecified)	-0.1	-0.2	-2.1	1.3	.
COc1ccc(C2CC(=O)C=C3c4ccc(OC)cc4CCC32)cc1 (stereo unspecified)	-1.3	-0.3	-0.1	-0.4	1.2
Cc1ccn2cc(-c3cccc(NC(=O)c4cccs4)c3)nc2c1	-0.8	0.5	-0.5	11.0*	0.5
O=C(CSc1nnc(-c2ccccn2)n1-c1ccccc1)Nc1ccc(OCc2ccccc2)cc1	-0.6	-0.8	-1.8	-0.6	.
Cc1ccc(C)c(NC(=O)c2cc(-c3cccnc3)nc3ccccc23)c1	-1.3	0.7	-0.3	-0.5	6.3*
Cc1cc(-c2cc(NC(=O)Cc3c[nH]c4ccccc34)ccc2Nc2cccnc2)ccc1F	-0.3	-1.1	1.3	-5.3	.
Oc1ccc2ccccc2c1N=Nc1ccccc1F	-0.7	-0.4	6.4*	0.5	0.6
CCOc1ccc(C(=O)Nc2ccc3c(c2)OCCO3)cc1	0.3	2.5	5.9*	12.4*	-1.2
COC(=O)c1cccc(NC(=O)Nc2ccccc2OC)c1	-0.8	0.2	-1.1	4.7	6.5*
COC(=O)C1=C(C)N(C)C(=NCC2CC2)NC1c1cccc(Cl)c1 (stereo unspecified)	-0.7	1.1	0.3	0.8	.
COc1ccc(OC)c(CN2C(=O)c3ccnn3CC2(C)c2nnnn2C2CCCC2)c1 (stereo unspecified)	-0.5	0.6	-0.7	-0.4	.
CCOC(=O)C(Cc1ccnc2ccccc12)=NO	-1.1	-0.9	-1.2	-5.2	-1.3
COc1ccc2c(c1OC)C(=O)OC2Nc1nc(-c2cc3cc(Br)ccc3oc2=O)cs1 (stereo unspecified)	-0.6	2.1	0.7	10.6*	4.8*
CCOC(=O)/C=C1/N(C)c2ccccc2C1(C)C	-1.3	0.7	-1.0	-0.1	6.1*
ClCc1cc2ccccc2nc1Cl	-1.0	0.3	2.8	1.6	-1.4
Cc1ccc(-c2csc(-c3c[nH]c4ccccc34)n2)c(C)c1	0.0	0.8	0.7	8.7	1.6
Oc1ccc(-c2csc(Nc3ncccn3)n2)c(O)c1	-0.2	1.9	0.1	24.7*	2.5
Cc1ccccc1-c1ccc2c(c1)[C@@H]1C[C@H]3[C@@H](CN1CC2)[C@H](C)OC(c1ccccc1)N3C (stereo partly specified)	-1.4	-0.4	-0.4	2.4	.
SMILES	ssDAF12 agonist	DAX1 inh-1	hcDAF12 agonist	hgDAF-12 ag	DAX1 inh-2
COC(=O)[C@@H](Cc1ccc(O)cc1)NC(=O)[C@H]1O[C@@H](n2cnc3c(=O)[nH]c(N)nc32)[C@H](O)[C@@H]1O	0.1	1.3	0.1	-0.5	.
O=C(NC(c1ccccc1)c1ccsc1)C1CCN(Cc2ccc(Oc3ccccc3)cc2)CC1 (stereo unspecified)	-1.7	-1.1	-2.8	0.3	.
COc1ccccc1C(=O)Nc1cccc(NC(C)=O)c1	-1.6	0.2	-1.1	-1.8	-0.6
O=C(NNC(=O)C1CC1c1ccccc1)c1cccc([N+](=O)[O-])c1 (stereo unspecified)	-0.4	0.1	0.0	1.5	-0.7
O=C(Nc1ccccc1Oc1ccccc1)NC1CCCCN(Cc2cccc(Cl)c2)C1=O (stereo unspecified)	-1.0	-0.8	-2.2	-3.2	.
CCCn1c(=O)c2c(nc3n2CCCN3CCc2ccc(OC)c(OC)c2)n(C)c1=O	-1.3	0.2	-2.1	-1.5	0.1
CC(C)COC(=O)N(C)C[C@H]1OCc2cnnn2CCCC(=O)N([C@H](C)CO)C[C@H]1C	-0.9	0.0	-1.1	6.8	-1.5
C[C@@H]1CN([C@@H](C)CO)C(=O)CCCn2nncc2CO[C@@H]1CN(C)C(=O)C1CC1	-0.8	0.6	0.1	3.0	.
Fc1ccc2nc(-c3ccccc3)ccc2c1	-0.3	2.2	0.9	7.1	.
O=c1ccnc2n1COCS2	-0.6	1.6	-0.5	0.2	6.1*
COc1ccc(NC(=O)/C=C/C(=O)O)cc1Cl	-1.2	0.8	-1.4	0.6	1.3
O=c1c2cc(Cl)ccc2nc(-c2ccc(Cl)c(Cl)c2)n1O	-0.3	-0.1	4.2	-0.1	4.5*
c1ccc(C2CSc3ccccc3N2)cc1 (stereo unspecified)	0.2	1.4	5.6*	5.6	2.6
N#CC(C(O)c1ccccc1)N1CCOCC1 (stereo unspecified)	-1.7	-1.0	-1.0	-2.7	0.5
NC(Cc1ccc(C(F)(F)F)cc1)c1csc(Nc2ccc(C(=O)c3ccccc3)cc2)n1 (stereo unspecified)	-1.0	0.2	0.9	3.8	.
COC(=O)[C@]12C[C@H](CC(=O)NCc3ccc(C)o3)C(=O)N(Cc3ccc(Cl)cc3Cl)C1=C[C@H](C1CCCC1)O[C@@H]2C	-0.4	-2.0	-1.0	1.6	.
CC(C)C(=O)N1CCC1(C)C(=O)Nc1nc2ccccc2[nH]1 (stereo unspecified)	-0.5	-0.6	-0.5	-1.5	.
c1ccc2c(c1)Oc1cccc3cccc-2c13	-0.8	-0.1	-0.8	1.2	4.3*
Cc1ccc(C(O)c2ncc(-c3ccccc3)[nH]2)c(C)c1 (stereo unspecified)	-1.4	0.1	-0.3	3.3	.
Cn1c2ccccc2c2nnc(SCC(N)=O)nc21	0.9*	0.1	1.2	1.3	-1.5
CCCC1NC(=O)c2cc3ccccc3cc2-n2c1nc1cc(Cl)ccc1c2=O (stereo unspecified)	1.4*	0.9	0.7	-0.2	0.7
C/C(=N\NC(=O)c1ccccc1F)c1ccc(C#N)cc1	-0.9	2.7	1.3	5.1	4.5*
C/C(=N\NC=O)c1ccncc1	-0.7	-0.5	-0.3	1.4	5.0*
Cc1nn2c(-c3ccco3)nnc2c2ccccc12	0.4	1.1	5.9*	2.1	1.1
COC(=O)c1ccc(NC(=O)Nc2ccc(F)cc2F)cc1	-1.5	0.0	-1.0	13.2*	-0.1
CC(C)Oc1cccc(C(=O)Nc2nnc([C@@H]3C[C@H](O)[C@@H](CO)O3)s2)c1	1.0*	0.4	0.8	0.3	.
CCCN1CC23C=CC(O2)C(C(=O)O)C3C1=O (stereo unspecified)	-0.8	-0.7	1.3	-0.9	5.0*
